High-throughput results from PubChem BioAssay.
Hits are enriched below; roughly 32% of the tested compounds scored in any of these assays.
PostGolgi ctrl: growth inhibition of yeast control strain, primary screen, counter-screen for post-Golgi transport modulator project. efflux-deficient yeast background strain, growth absorbance A615, 16 h. inhibition, % at 10 µM. 98,000 tested, 5% active. AID 738, 2007
PostGolgi yeast: phenotypic screen on post-Golgi transport, primary screen | 98,000 tested, 0.9% active | inhibition, % at 10 µM | post-Golgi transport phenotypic cell assay;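 further: yeast cells grown in 1536-well plates; yeast grown about 18 h at 30C before absorbance read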
CYP2C9 activ: human CYP2C9 activators, primary screen, biochemical, luminescence; recombinant CYP2C9, luciferin-H conversion; hits give high values; factor 1 = untreated enzyme, 0 = blocked; activation factor at 5 µM; 96,000 tested, 1.4% active; Cytochrome P450 2C9 (Homo sapiens), P11712;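 active means activation factor of 2 or more for CYP2C9 at a 5 µM dose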;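 further: 0 = sulfaphenazole-blocked wells and 1 = vehicle-only wells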
Target sequence (P11712 whole entry, looked up): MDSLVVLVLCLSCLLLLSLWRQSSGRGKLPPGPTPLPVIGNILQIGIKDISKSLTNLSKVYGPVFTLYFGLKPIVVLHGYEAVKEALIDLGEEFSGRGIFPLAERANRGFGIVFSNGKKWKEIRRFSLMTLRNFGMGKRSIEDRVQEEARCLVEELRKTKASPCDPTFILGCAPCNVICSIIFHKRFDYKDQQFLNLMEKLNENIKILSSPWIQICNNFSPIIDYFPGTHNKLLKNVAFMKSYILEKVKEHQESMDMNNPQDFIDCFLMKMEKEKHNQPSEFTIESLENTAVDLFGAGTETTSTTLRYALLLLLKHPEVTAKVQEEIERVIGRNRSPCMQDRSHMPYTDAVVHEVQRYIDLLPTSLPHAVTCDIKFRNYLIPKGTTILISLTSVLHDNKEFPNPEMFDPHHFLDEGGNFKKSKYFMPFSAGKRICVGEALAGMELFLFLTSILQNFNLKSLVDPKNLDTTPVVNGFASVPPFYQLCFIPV
CYP2C19 activ: human CYP2C19 activators, primary screen, biochemical, luminescence; 96,000 tested, under 10 active; recombinant CYP2C19, luciferin-H EGE luminescence; hits give high values; 0 = fully inhibited enzyme, 1 = untreated enzyme; AID 1025, 2008; activation factor at 5 µM; Cytochrome P450 2C19 (Homo sapiens), P33261;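 active means activation factor of at least 2 at 5 µM in the primary screen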;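 further: 0 = wells with 2.5 mM tranylcypromine and 1 = vehicle-only wells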
CYP2C9 inhib: blockers of cytochrome P450 2C9 activity – biochemical, luminescence, ADME assay, primary screen; 96,000 tested, 20% active; CYP2C9 Supersomes, luciferin-H conversion; inhibition, % at 5 µM; AID 777, 2007; P11712;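 active means blocking of liver enzyme CYP2C9 beyond about 50% at 5 µM, limit read from the data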
CYP2C19 inh: blockers of cytochrome P450 2C19 activity – biochemical, luminescence, ADME assay, primary screen | CYP2C19 Supersomes, luciferin-H EGE luminescence, 30 min | inhibition, % at 5 µM | 96,000 tested, 21% active | AID 778, 2007;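 active means CYP2C19 inhibition above a set limit at 5 µM in the primary screen, cut at about 50% in these data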;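 further: plate controls were negative control wells for no effect and 2.5 mM tranylcypromine positive control for full effect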
* = called active by the depositor; . = no result shown. Unless noted, no stated cut-off is given here; in the data, active means inhibition above about 30%; inactive means the rest.

SMILES	PostGolgi ctrl	PostGolgi yeast	CYP2C9 activ	CYP2C19 activ	CYP2C9 inhib	CYP2C19 inh
Cc1nc(-c2cccc(NS(C)(=O)=O)c2)cs1	10	-3	1	1.1	-1	-11
CCc1cccc(C)c1NC(=O)CN1C(=O)c2ccccc2S1(=O)=O	29	5	0.6	0.2	37	77*
C=CCOc1cccc(C2c3c(oc4ccccc4c3=O)C(=O)N2c2ccccn2)c1 (centres undefined)	5	-4	0.6	0.6	38	38
CCOC(=O)N1CCN(C(=O)c2ccc3nc(N4CCC(C)CC4)sc3c2)CC1	4	-8	0.7	0.8	35	20
CSc1cccc(NC(=O)CSc2ccc(C)cc2)c1	9	-6	1	0.8	-5	19
Cc1cc(-c2ccco2)n(CC(=O)NCCN(C)C)n1	1	-4	1.1	1	-8	3
COc1cc(OC)c(S(=O)(=O)N2CCCCC2)cc1S(=O)(=O)N1CCCCC1	14	-4	0.6	0.4	43	64*
COc1cccc(CSc2nnc(-c3ccc(F)cc3)o2)c1	19	5	1.2	0.8	-21	17
Cn1c(N)c(C(=O)COC(=O)c2cccs2)c(=O)n(C)c1=O	6	14	0.9	0.9	6	12
CCN(CCCNC(=O)CN1C(=O)COc2ccccc21)c1cccc(C)c1	11	0	0.3	0.2	67*	82*
Cc1ccc(CC(=O)NCc2ccc3c(c2)OCO3)cc1	8	0	0.5	0.7	48	34
CCOC(=O)C1=C(C)NC2=C(C(=O)CCC2)C1c1ccsc1 (centres undefined)	7	-1	0.6	0.5	39	53*
Oc1ccc(-c2onc(C(F)(F)F)c2-c2cscn2)c(O)c1	7	0	2.3*	0.2	-130	76*
COc1ccc(C(=O)Nc2ccc(S(=O)(=O)N3CCCC3)cc2)c(OC)c1	0	10	0.7	1	32	-1
CCOc1ccc(-n2c(SCC(=O)NCc3ccco3)nnc2-c2c[nH]c3ccccc23)cc1	11	4	0.4	0.9	60*	7
Cc1ccc(C2=NN(C(=S)Nc3ccccc3)C(c3ccco3)C2)cc1 (centres undefined)	7	-8	0.5	0.8	52*	24
Cc1nnc(C)n1/N=C/c1cc(Br)ccc1O	-1	3	0.9	1	15	0
CCCC(=O)N1CC2(C)CN(C(=O)CCC)CC(CCC)(C1)C2=O	1	21	1.1	1.1	-5	-13
CCOC(=O)C1(S(=O)(=O)c2ccc(Cl)cc2)CCN(Cc2ccc(C)cc2)CC1	14	0	0	0.1	99*	92*
CC(/C=N/Nc1nnc2c(n1)[nH]c1ccccc12)=C\c1ccco1	0	3	1.1	0.2	-5	80*
COc1ccc(S(=O)(=O)N(C)c2ccc(C(=O)NCC3CCCO3)cc2)cc1 (centres undefined)	2	2	0.5	1.1	53*	-6
Cc1cc(C)nc(SCc2cccc(C(=O)O)c2)n1	4	3	1.1	1	-6	-4
COc1ccccc1CNC(=O)c1cccs1	5	14	1	0.6	-2	45
O=C(Nc1ccccc1)O/N=C/c1ccccc1Cl	-3	-10	0.7	0.6	28	40
O=C1CC(c2cccc(Br)c2)c2cc3c(cc2N1)CCC3 (centres undefined)	90*	19	0.5	0.7	55*	29
SMILES	PostGolgi ctrl	PostGolgi yeast	CYP2C9 activ	CYP2C19 activ	CYP2C9 inhib	CYP2C19 inh
CCOC(=O)c1sc2c(c1C)C(c1cccs1)C1=C(CCCC1=O)N2 (centres undefined)	18	7	0.5	0.9	46	10
CCOc1ccc(N(Cc2cc3cc(OC)ccc3[nH]c2=O)C(=O)C2CCCO2)cc1 (centres undefined)	9	4	0.3	0.8	68*	20
CN(/N=C/c1ccncc1)C1=NS(=O)(=O)c2ccccc21	16	3	0.7	0.5	33	55*
Cc1ccc(C(=O)CSc2nn3c(=O)c(C(C)(C)C)nnc3s2)cc1	-7	15	0.8	0.9	21	14
COc1cccc(C(=O)Nc2ccc(N3CCN(Cc4ccccc4)CC3)cc2)c1	-2	4	1	0.9	5	12
O=C(c1ccccc1)N1CCc2ccccc21	13	0	1.2	0.8	-22	20
O=C(Nc1nc(-c2cc(Cl)sc2Cl)cs1)c1cccs1	14	14	0.2	0.7	83*	33
CC(Cc1cccs1)NC(=O)Nc1ccc(F)cc1 (centres undefined)	2	0	0.5	0.1	47	87*
COc1ccc(CN2CCNC(=O)C2CC(=O)O)c(OC)c1 (centres undefined)	7	-11	0.7	1.1	26	-11
Cc1nc2ccccc2c(=O)n1/N=C/c1cn(-c2ccccc2)nc1-c1cccs1	9	8	0	0.2	98*	80*
CC1CCCC(C)N1C(=O)CSc1nnnn1Cc1ccccc1 (centres undefined)	15	4	0.9	0.8	5	20
Cc1c(N2C(=O)/C(=C\c3cccc4ccccc34)SC2=S)c(=O)n(-c2ccccc2)n1C	54*	-2	0.8	0.3	25	71*
CCOc1ccc(NS(=O)(=O)c2ccc3[nH]cc(C(=O)N(CC)CC)c(=O)c3c2)cc1	3	-4	.	.	.	.
Cn1c(=O)c2c(nc(NCc3ccco3)n2C/C=C/c2ccccc2)n(C)c1=O	.	.	0.7	0.3	26	74*
Cc1cc(NC(=O)CCCC(=O)NCc2cccs2)no1	5	-1	1	0.9	-1	13
c1ccn2c(SCc3ccc4c(c3)OCO4)nnc2c1	4	1	0.9	0.3	8	65*
COc1cc(NC(=O)C2CCN(S(=O)(=O)c3ccc(Cl)cc3)CC2)ccc1-n1cnnn1	-4	-3	0.9	1	9	5
Cc1cc(F)ccc1S(=O)(=O)Nc1ccccc1C(=O)Nc1ccccc1N1CCOCC1	19	-18	0.1	0.2	87*	83*
Cc1cc(C)c(NC(=O)c2cc3c(nc4sccn43)s2)c(C)c1	8	3	0.6	0.6	35	37
O=c1cc(N2CCN(c3cccc(Cl)c3)CC2)[nH]c(=O)n1C1CCCCC1	6	-4	0.8	0.5	25	49
COc1ccc(CCC(=O)N2CC(C)OC(C)C2)cc1 (centres undefined)	-3	-13	0.9	0.7	10	28
COc1ccc(F)cc1S(=O)(=O)Nc1ccc2c(c1)OCCO2	10	8	0.9	0.7	7	34
